Data on 8 molecules can be found in the supplement of paper PMC8253809.

What all share (assay): growth inhibition (% activity, log2 RLU normalised to DMSO / staurosporine); higher = more growth inhibition
What all share (conditions): 33 µM

One assay has as its system DIPGX29 (H3.3 K27M diffuse intrinsic pontine glioma line). Summed up: (§1)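 Approved drugs were tested in triplicate at a single final concentration of about 33 μM for 7 days at 37 °C, 5% CO2, on pHGG cell lines and H9-derived neural stem cells. Readout was CellTiter-Glo luminescence, log2-transformed and scaled per plate to % activity between solvent and positive control wells. The median over replicates gives the growth-inhibition value.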

The test system of another assay is DIPGX37 (H3.3 K27M diffuse intrinsic pontine glioma line). The method in brief:
as §1

In the next assay the test system is DIPGX7 (H3.3 K27M diffuse intrinsic pontine glioma line). Summed up: as §1
The next assay concerns DIPGX9 (diffuse intrinsic pontine glioma line). Summed up: as §1
Another assay deals with HGGX39 (paediatric high-grade glioma line). The method in brief:
as §1

A further assay has as its system HGGX6 (H3.3 G34R paediatric high-grade glioma line). Summed up: as §1
For a further assay, the system named is HNSC. Summed up:
as §1

In the next assay the test system is SUDIPGIV (diffuse intrinsic pontine glioma line)
Summed up:
as §1

The subject of another assay is SUDIPGVI (diffuse intrinsic pontine glioma line)
The method in brief: as §1

The test system of a further assay is SUDIPGXIII (diffuse intrinsic pontine glioma line)
Summed up: as §1

Where “and” joins values, the source holds several entries; their conditions need not be identical. Equal values may be shown once.

In the case of `O=P(O)(O)C(O)(Cc1cccnc1)P(=O)(O)O`, the growth inhibition is 0.184% and -0.127% in the assay with DIPGX29; -0.218% and -0.408% in the assay on DIPGX37; 2.03% and 0.167% in the assay on DIPGX7; 0.335% and 1.09% in the assay on DIPGX9; 3.43% and 1.8% with HGGX39; 2.06% and -1.19% with HGGX6. Moreover, the growth inhibition was 2.32% and -0.808% with HNSC; -0.292% and 0.354% in the assay with SUDIPGIV; -0.685% and 2.28% in the assay on SUDIPGVI; -0.822% and -0.975% in the assay on SUDIPGXIII.
`CCCCNC(=O)NS(=O)(=O)c1ccc(C)cc1`: the growth inhibition was -0.968% in the assay on DIPGX29; 2.64% in the assay with DIPGX37; -0.647% with DIPGX7; 1.33% with DIPGX9; 2.32% in the assay with HGGX39; -1.26% with HGGX6. The growth inhibition was 8.77% in the assay on HNSC, 1.65% in the assay with SUDIPGIV, 2.09% in the assay with SUDIPGVI and -0.858% with SUDIPGXIII.
Consider `CC1(C)S[C@@H]2[C@H](NC(=O)[C@H](N)c3ccccc3)C(=O)N2[C@H]1C(=O)O`, for which the growth inhibition is 0.915% and -0.852% in the assay with DIPGX29; 0.428% and -3.6% with DIPGX37; -0.263% and 0.439% in the assay with DIPGX7; 2.01% and -1.14% in the assay on DIPGX9; 0.0853% and 0.776% in the assay with HGGX39; 0.491% and -0.506% in the assay on HGGX6. Besides, the growth inhibition in the assay on HNSC was -1.66% and -0.947%; in the assay on SUDIPGIV it was 0.0994% and -1.08%; in the assay on SUDIPGVI it was 1.4% and -3.54%; in the assay on SUDIPGXIII, 0.006% and 0.466%.
In the case of `CCOc1cc(CC(=O)N[C@@H](CC(C)C)c2ccccc2N2CCCCC2)ccc1C(=O)O`, the growth inhibition in the assay on DIPGX29 is 0.598%; with DIPGX37 it was -0.0763%; in the assay with DIPGX7 it was 1.67%; in the assay on DIPGX9, -0.0677%; with HGGX39 it was 0.171%; in the assay on HGGX6, -1.18%. In addition, the growth inhibition with HNSC was -2.28%; with SUDIPGIV it was -0.496%; with SUDIPGVI, -6.9%; with SUDIPGXIII, -1.55%.
For `CCCCNc1ccc(C(=O)OCCN(C)C)cc1`, the growth inhibition was -1.31% with DIPGX29; -0.907% in the assay on DIPGX37; 0.627% with DIPGX7; -0.979% in the assay on DIPGX9; 5.11% in the assay on HGGX39; 4.5% with HGGX6. For the same molecule, the growth inhibition with HNSC is 0.385%; with SUDIPGIV it was -0.481%; in the assay on SUDIPGVI, -2.2%; with SUDIPGXIII, 1.02%.
For the molecule `CCOCC(O)COc1ccc(NC(=O)CC[S+](C)C)cc1` (stereo not given), the growth inhibition is -1.2% in the assay with DIPGX29; -0.984% in the assay on DIPGX37; -0.388% with DIPGX7; 0.757% with DIPGX9; -1.5% with HGGX39; -2.39% in the assay on HGGX6. Moreover, the growth inhibition is -2.31% in the assay on HNSC, -1.12% with SUDIPGIV, -0.872% in the assay on SUDIPGVI and 0.764% with SUDIPGXIII.
Turning to `CCOC(=O)[C@H](CCc1ccccc1)N[C@@H](C)C(=O)N1CCC[C@H]1C(=O)O`, the growth inhibition with DIPGX29 was 1.73%; with DIPGX37, -8.18%; in the assay with DIPGX7, 0.205%; in the assay on DIPGX9 it was 0.307%; with HGGX39, 0.569%; in the assay with HGGX6, -0.623%. In addition, the growth inhibition with HNSC was 1.11%; with SUDIPGIV, -1.94%; in the assay with SUDIPGVI, -1.02%; in the assay with SUDIPGXIII it was -3.41%.
As to `CCCCCCOC(=O)NC(=N)c1ccc(NCc2nc3cc(C(=O)N(CCC(=O)OCC)c4ccccn4)ccc3n2C)cc1`, the growth inhibition with DIPGX29 came out at 0.869%; with DIPGX37, 2.08%; in the assay on DIPGX7, 1.77%; in the assay on DIPGX9, 1.32%; in the assay on HGGX39, 1.62%; with HGGX6, 2.11%. The growth inhibition in the assay on HNSC is 1.37%; in the assay with SUDIPGIV it was 0.438%; with SUDIPGVI it was 2.67%; in the assay on SUDIPGXIII, -16.9%.
